Measured values: PubChem BioAssay (NCI)
This is part of a sample that, as a whole, favours compounds with a hit. Of some 83,000 tested, about 20% had one in any assay.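 Note: values are percent growth. 100 is the growth of untreated cells, values between 100 and 0 indicate rising inhibition; between -100 and 0 indicates cell death.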 Unmarked numbers belong to inactive results. Active and inactive are the calls of the source. The calls were made as follows: active = growth percent below 10; inactive = the rest.

Legend:
Assay in all cases: NCI-60 one-dose screen, 48 h (100 = growth as untreated, 0 = no growth, -100 = all killed)
Details in all cases: 10 µM
[1] = tested on: DU-145 prostate
[2] = tested on: K-562 leukemia
[3] = tested on: MDA-MB-231 breast
[4] = tested on: RXF 393 renal
[5] = tested on: SF-268 CNS
[6] = tested on: SF-295 CNS
[7] = tested on: SF-539 CNS
[8] = tested on: UACC-257 melanoma
[9] = tested on: M14 melanoma
[10] = tested on: MALME-3M melanoma

With COc1cc(C2c3cc4c(cc3C(O)C(CO)C2CO)OCO4)cc(OC)c1OC (centres undefined) the growth [1] was 0.809% (active), the growth [2] was 11.3% and the growth [3] was 41.2%. For the same compound, the growth [4] was -6.08% (active), the growth [5] was 35.9% and the growth [6] was -42.8% (active). The growth [7] was -16.4% (active), the growth [8] was 62% and the growth [9] was 22.5%.

O=C(CCc1ccccc1)N1CCN(C(=O)CCc2ccccc2)CC1 was tested, and the growth [1] was 140%, the growth [2] was 108% and the growth [3] was 90.8%. The growth [4] was 109%, the growth [5] was 117% and the growth [6] was 111%. The growth [7] was 104%, the growth [8] was 92.6% and the growth [9] was 95.9%.

CC1(C)CCc2cc(-c3ccn(S(=O)(=O)c4ccc(Cl)cc4)n3)ccc2O1 showed a growth [1] of 88.3%, a growth [2] of 52.4% and a growth [3] of 76.4%. For the same compound, the growth [4] was 89%, the growth [5] was 90.7% and the growth [6] was 78.7%. It also gave a growth [7] of 101%, a growth [8] of 64.9% and a growth [9] of 80.1%.

For CCCCCCCCCCCCCC[n+]1ccc(C)cc1, the growth [1] was 5.11% (active), the growth [2] was 9.19% (active) and the growth [3] was -40.2% (active). For the same compound, the growth [4] was -19.6% (active), the growth [5] was -32.4% (active) and the growth [6] was -67.1% (active). For the same compound, the growth [7] was -33.5% (active), the growth [8] was -21.6% (active) and the growth [9] was -72.7% (active).

COc1cc(Cn2c(-c3ccccc3)c(Cl)c3c2-c2oncc2CC3)cc(OC)c1 was tested, and the growth [1] was 95.9%, the growth [2] was 12.9% and the growth [3] was 67.5%. It also gave a growth [4] of 115%, a growth [5] of 68.8% and a growth [6] of 61%. The growth [7] was 93.9%, the growth [8] was 86% and the growth [9] was 79%.

COc1ccc2nc(/C=C/c3ccc(N(C)C)cc3)sc2c1 showed a growth [1] of 111%, a growth [2] of 73.5% and a growth [10] of 97.4%. It also gave a growth [3] of 95.6%, a growth [5] of 102% and a growth [6] of 93.1%. For the same compound, the growth [7] was 103%, the growth [8] was 119% and the growth [9] was 103%.

C/C(=N/NC(=O)c1sc(=S)n(C)c1N)c1cc2cc(Cl)ccc2o1 gave a growth [1] of 87.2%, a growth [2] of 72.8% and a growth [10] of 113%. For the same compound, the growth [3] was 68.9%, the growth [5] was 80.2% and the growth [6] was 109%. For the same compound, the growth [7] was 99.2%, the growth [8] was 5.89% (active) and the growth [9] was 91.7%.

Compound CCOC(=O)c1cc2c(n1Cc1ccccc1)-c1oncc1CC2 has a growth [1] of 82.8%, a growth [2] of 15.3% and a growth [3] of 95.8%. For the same compound, the growth [4] was 94.6%, the growth [5] was 54.2% and the growth [6] was 64.5%. The growth [7] was 90.5%, the growth [8] was 103% and the growth [9] was 99.6%.

With CN(C)c1ccc2cc(-c3cc4c(oc3=O)-c3ccccc3OC4O)c(=O)oc2c1 (centres undefined) the growth [1] was 11%, the growth [2] was -55.8% (active) and the growth [10] was -59.3% (active). For the same compound, the growth [3] was -39.8% (active), the growth [5] was 56.9% and the growth [6] was -56.4% (active). For the same compound, the growth [7] was 19%, the growth [8] was 42.9% and the growth [9] was -47.8% (active).

For CC(C)(C)CC(C)(C)c1ccc(O)c(Cc2ccc(Cl)cc2Cl)c1, the growth [1] was -89.2% (active), the growth [2] was -59% (active) and the growth [10] was -89.4% (active). For the same compound, the growth [3] was -88.4% (active), the growth [5] was -83.6% (active) and the growth [6] was -91.6% (active). For the same compound, the growth [7] was -75.5% (active), the growth [8] was -66.1% (active) and the growth [9] was -87.9% (active).

With COc1ccc(-c2n/c(=C\c3c(O)[nH]c4ccccc34)cc3c2=Nc2ccccc2-3)cc1 the growth [1] was 19.1%, the growth [2] was -8.09% (active) and the growth [3] was 30.6%. For the same compound, the growth [4] was 44.8%, the growth [5] was 5.04% (active) and the growth [6] was 38.5%. For the same compound, the growth [7] was 82.6%, the growth [8] was 91.8% and the growth [9] was 3.99% (active).

O=C(O)c1ccccc1C(=O)c1cccc2c(F)cccc12 gave a growth [1] of 112%, a growth [2] of 108% and a growth [3] of 99.2%. For the same compound, the growth [4] was 114%, the growth [5] was 111% and the growth [6] was 122%. For the same compound, the growth [7] was 104%, the growth [8] was 98.4% and the growth [9] was 103%.

CC(=O)Oc1ccc(C2=Cc3ccc(OC(C)=O)cc3OC2C)cc1 (centres undefined) gave a growth [1] of 62.8%, a growth [2] of 28.4% and a growth [3] of 67.9%. For the same compound, the growth [4] was 68.9%, the growth [5] was 57.9% and the growth [6] was 69.9%. For the same compound, the growth [7] was 28%, the growth [8] was 81.3% and the growth [9] was 49.8%.

With CC1(C)Cc2c(cn(Cc3ccccc3)c2-c2ccccc2)-c2oncc21 the growth [1] was 103%, the growth [2] was 74.7% and the growth [3] was 104%. The growth [4] was 98%, the growth [5] was 107% and the growth [6] was 99.5%. The growth [7] was 107%, the growth [8] was 101% and the growth [9] was 100%.

For COc1cc(N=C2C(=O)N(Cc3ccccc3)c3ccccc32)cc(OC)c1OC, the growth [1] was 104%, the growth [2] was 97.4% and the growth [3] was 105%. The growth [4] was -23% (active), the growth [5] was 97.4% and the growth [6] was 94.3%. It also gave a growth [7] of 93%, a growth [8] of 96.6% and a growth [9] of 98.2%.

In the case of COc1cc(/C=C/C(=O)c2cc(-c3ccccc3)ccc2O)cc(OC)c1OC, the growth [1] is reported as 91%, the growth [2] is reported as 34% and the growth [3] is reported as 71%. The growth [4] was 97.8%, the growth [5] was 83.2% and the growth [6] was 74.6%. For the same compound, the growth [7] was 80.2%, the growth [8] was 69.9% and the growth [9] was 96.7%.

In the case of COc1cc(OC)cc(-c2n/c(=C\c3c(O)[nH]c4ccc(OC)cc34)cc3c2=Nc2ccccc2-3)c1, the growth [1] is reported as 3.54% (active), the growth [2] is reported as -9.91% (active) and the growth [3] is reported as 3.25% (active). The growth [4] was 79.7%, the growth [5] was 73.6% and the growth [6] was 98.4%. The growth [7] was 108%, the growth [8] was 115% and the growth [9] was 21.4%.

In the case of COc1cc(Cn2c(-c3ccccc3)cc3c2-c2oncc2CC3)cc(OC)c1, the growth [1] is reported as 0.266% (active), the growth [2] is reported as 9.87% (active) and the growth [3] is reported as 5.37% (active). For the same compound, the growth [4] was 33.7%, the growth [5] was 30.6% and the growth [6] was -1.16% (active). For the same compound, the growth [7] was -11.9% (active), the growth [8] was 55.4% and the growth [9] was 0.789% (active).

For O=c1[nH]c(=O)n(C2C[C@@H](O)[C@@H](CO)O2)cc1F (some centres undefined), the growth [1] was 37%, the growth [2] was 9.63% (active) and the growth [10] was 52.7%. The growth [3] was 62.1%, the growth [5] was 24.1% and the growth [6] was 8.65% (active). The growth [7] was 5.71% (active), the growth [8] was 67.8% and the growth [9] was -6.77% (active).

For O=CNc1c(Cl)cc2c(c1Cl)Cc1cc([N+](=O)[O-])ccc1-2, the growth [1] was 79.1%, the growth [2] was 16.4% and the growth [3] was 63.6%. For the same compound, the growth [4] was 96.9%, the growth [5] was 78.8% and the growth [6] was 77.3%. It also gave a growth [7] of 67.9%, a growth [8] of 72.6% and a growth [9] of 28.7%.

Compound Nc1cc2c(cc1Cl)-c1ccc(Cl)cc1C2=O has a growth [1] of 105%, a growth [2] of 89.9% and a growth [3] of 82.5%. The growth [4] was 131%, the growth [5] was 93.8% and the growth [6] was 115%. For the same compound, the growth [7] was 78.2%, the growth [8] was 103% and the growth [9] was 104%.

In the case of CC(=O)CS(C)(=O)=O, the growth [1] is reported as 106%, the growth [2] is reported as 102% and the growth [3] is reported as 108%. For the same compound, the growth [4] was 111%, the growth [5] was 104% and the growth [6] was 115%. It also gave a growth [7] of 109%, a growth [8] of 96.4% and a growth [9] of 108%.

With CC1(C)CC(OCCCC[P+](c2ccccc2)(c2ccccc2)c2ccccc2)CC(C)(C)N1O the growth [1] was 5.39% (active), the growth [2] was -53.4% (active) and the growth [3] was -25.7% (active). For the same compound, the growth [4] was -38.1% (active), the growth [5] was 3.46% (active) and the growth [6] was -56% (active). The growth [7] was 12%, the growth [8] was -40.6% (active) and the growth [9] was 8.8% (active).

With COc1cc(NS(C)(=O)=O)ccc1Nc1c2ccc(Cl)cc2nc2c(OC)cccc12 the growth [1] was -43.6% (active), the growth [2] was 13.4% and the growth [3] was 62.6%. For the same compound, the growth [4] was -11.3% (active), the growth [5] was 9.76% (active) and the growth [6] was 14.5%. For the same compound, the growth [7] was -53.8% (active), the growth [8] was 34.2% and the growth [9] was 14.1%.

COC(=O)c1ccc(Cn2ccc(=O)[nH]c2=O)cc1 gave a growth [1] of 105%, a growth [2] of 113% and a growth [3] of 99.4%. The growth [4] was 108%, the growth [5] was 119% and the growth [6] was 109%. For the same compound, the growth [7] was 83.8%, the growth [8] was 112% and the growth [9] was 102%.

For COc1c(C)c(C)c(OC)c2c1[nH]c(=O)c1c3cccnc3cn21, the growth [1] was 111%, the growth [2] was 102% and the growth [3] was 86.1%. The growth [4] was 116%, the growth [5] was 112% and the growth [6] was 119%. The growth [7] was 103%, the growth [8] was 126% and the growth [9] was 103%.

Work on Cn1c(N)c(N=Cc2ccccc2)c(=O)n(C)c1=O yielded a growth [1] of 124%, a growth [2] of 95.8% and a growth [3] of 98.8%. For the same compound, the growth [4] was 121%, the growth [5] was 110% and the growth [6] was 124%. It also gave a growth [7] of 119%, a growth [8] of 108% and a growth [9] of 98.7%.

With CCN1CCOC1C(C)C (centres undefined) the growth [1] was 110%, the growth [2] was 90.3% and the growth [3] was 99.2%. The growth [4] was 109%, the growth [5] was 102% and the growth [6] was 105%. It also gave a growth [7] of 95%, a growth [8] of 104% and a growth [9] of 93.7%.

CC1(C)CC(=O)c2c(nc3ccc(Cl)cc3c2-c2ccccc2)C1 showed a growth [1] of 106%, a growth [2] of 55.7% and a growth [3] of 85%. For the same compound, the growth [4] was 3.11% (active), the growth [5] was 90.9% and the growth [6] was 76%. It also gave a growth [7] of 97.9%, a growth [8] of 106% and a growth [9] of 99.9%.

O=[N+]([O-])C1CC2C=CC1C2 (centres undefined) showed a growth [1] of 94.7%, a growth [2] of 101% and a growth [3] of 111%. For the same compound, the growth [4] was 99%, the growth [5] was 89.6% and the growth [6] was 92.8%. The growth [7] was 102%, the growth [8] was 105% and the growth [9] was 98.7%.

Compound Cc1ccc2nc3[nH]c(=O)[nH]c(=O)c3c(N)c2c1 has a growth [1] of 77.2%, a growth [2] of 96.2% and a growth [3] of 95.8%. For the same compound, the growth [4] was 77.7%, the growth [5] was 88.5% and the growth [6] was 90.9%. It also gave a growth [7] of 92.3%, a growth [8] of 88.9% and a growth [9] of 96%.
